# According to PubChem BioAssay (Tox21):
# Values joined by “and” are separate entries in the source; they are usually repeats but may differ in a detail not shown here. Identical values can stand only once. Results filed as inconclusive are left out. Where a call stands in place of a potency, no number is given. Where a structure was tested more than once in an assay, its records may differ in their call. Active and inactive are the calls of the source. Unless noted, calls come from the whole dose curve; as a rule, active = well fitted curve in the direction sought with a large enough effect in the repeat runs; inconclusive = weak or mixed curves; inactive = no such curve, though single readings can be large; an effect the other way counts as inactive or inconclusive.
# Experiments:
# [1] = qHTS assay to identify small molecule agonists of the peroxisome proliferator-activated receptor delta (PPARd) signaling pathway - cell viability counter screen (AID 743211); note: nearly all actives have a fitted effect of over 55% in size
# Outline: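 In the same wells used for beta-lactamase reporter measurement, cytotoxicity is scored by CellTiter-Glo. HEK293H PPARd-bla cells receive compound for 17 h at 37C following a 5 h settling period.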
# [2] = target: Peroxisome proliferator-activated receptor delta (Homo sapiens) (UniProt Q03181); assay: qHTS assay to identify small molecule agonists of the peroxisome proliferator-activated receptor delta (PPARd) signaling pathway (AID 743212; calls by dose curve)
# Sequence of Peroxisome proliferator-activated receptor delta (Homo sapiens) (Q03181 whole entry, looked up): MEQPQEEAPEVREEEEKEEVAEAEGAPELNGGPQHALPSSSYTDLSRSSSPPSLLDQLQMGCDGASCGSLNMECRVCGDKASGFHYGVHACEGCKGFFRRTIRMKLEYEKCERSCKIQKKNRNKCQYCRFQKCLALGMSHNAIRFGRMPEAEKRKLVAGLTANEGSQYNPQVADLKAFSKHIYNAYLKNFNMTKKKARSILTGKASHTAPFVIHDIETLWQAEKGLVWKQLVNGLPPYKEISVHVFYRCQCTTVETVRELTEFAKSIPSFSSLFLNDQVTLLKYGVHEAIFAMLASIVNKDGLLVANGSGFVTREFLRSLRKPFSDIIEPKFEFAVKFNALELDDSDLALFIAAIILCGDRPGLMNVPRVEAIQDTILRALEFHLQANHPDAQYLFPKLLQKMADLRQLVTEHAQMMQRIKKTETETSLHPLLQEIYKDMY
# Outline: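 Quantitative high-throughput agonist screen in a HEK293H beta-lactamase reporter line under UAS control. Compounds in DMSO, at 37 C. Fluorescence read after 2 h with FRET substrate at room temperature.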
# [3] = qHTS assay to identify small molecule antagonists of the peroxisome proliferator-activated receptor delta (PPARd) signaling pathway - cell viability counter screen (AID 743213); note: nearly all actives have a fitted effect of over 50% in size
# Outline: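 Same-well viability: cells pre-incubated 5 h, dosed with compound plus 300 nM L165041, kept 17 h at 37 C, FRET substrate 2 h RT, then CellTiter-Glo 30 min RT and luminescence.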
# [4] = target: Peroxisome proliferator-activated receptor delta (Homo sapiens) (UniProt Q03181); assay: qHTS assay to identify small molecule antagonists of the peroxisome proliferator-activated receptor delta (PPARd) signaling pathway (AID 743215; active = well fitted inhibition curve with a large enough effect in the signal ratio in the repeat runs, not every such curve was filed as active; the % refers to the signal ratio;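 note: cells stimulated with agonist L165041 at 300 nM final during compound exposure; series mostly up to about 62 µM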)
# Outline: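 With L165041 present at 300 nM final, compounds were incubated 17 h at 37 C on PPARd UAS-bla HEK293H cells. A FRET-based beta-lactamase substrate was then applied for 2 h at room temperature and fluorescence intensity recorded.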
# [5] = target: Bile acid receptor (Homo sapiens) (UniProt Q96RI1); assay: qHTS assay to identify small molecule antagonists of the farnesoid-X-receptor (FXR) signaling pathway (AID 743217; active = well fitted inhibition curve with a large enough effect in the signal ratio in the repeat runs, not every such curve was filed as active; the % refers to the signal ratio)
# Sequence of Bile acid receptor (Homo sapiens) (Q96RI1 whole entry, looked up): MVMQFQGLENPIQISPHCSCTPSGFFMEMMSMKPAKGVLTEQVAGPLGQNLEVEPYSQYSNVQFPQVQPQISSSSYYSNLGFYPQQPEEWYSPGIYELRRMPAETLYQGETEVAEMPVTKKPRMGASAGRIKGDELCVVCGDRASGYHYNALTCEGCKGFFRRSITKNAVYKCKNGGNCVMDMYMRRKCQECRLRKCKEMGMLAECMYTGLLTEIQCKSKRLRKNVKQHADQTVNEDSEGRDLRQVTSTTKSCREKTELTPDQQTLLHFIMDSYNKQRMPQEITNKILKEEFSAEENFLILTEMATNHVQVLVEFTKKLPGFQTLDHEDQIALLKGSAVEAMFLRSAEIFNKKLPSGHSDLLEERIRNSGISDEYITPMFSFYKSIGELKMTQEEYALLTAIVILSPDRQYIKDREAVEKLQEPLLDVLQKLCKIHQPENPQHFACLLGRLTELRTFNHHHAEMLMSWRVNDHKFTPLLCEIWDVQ
# Outline: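 In this cell-based antagonist screen, inhibition of CDCA-driven (50 uM final) UAS-beta-lactamase expression in HEK 293T cells was measured by FRET fluorescence following 16 h compound exposure at 37 °C.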
# [6] = qHTS assay to identify small molecule agonists of the farnesoid-X-receptor (FXR) signaling pathway - cell viability counter screen (AID 743218); note: nearly all actives have a fitted effect of over 45% in size
# Outline: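 After 16 h at 37 C with test compounds, FXR-bla HEK 293T cells were given LiveBLAzer B/G substrate for 2 h at RT and then CellTiter-Glo; luminescence was taken after 30 min.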
# [7] = target: Bile acid receptor (Homo sapiens) (UniProt Q96RI1); assay: qHTS assay to identify small molecule agonists of the farnesoid-X-receptor (FXR) signaling pathway (AID 743220; active = well fitted activation curve with a large enough effect in the signal ratio in the repeat runs, not every such curve was filed as active; the % refers to the signal ratio)
# Outline: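 Beta-lactamase reporter under UAS control in GeneBLAzer FXR HEK 293T cells (5000/well) measured with LiveBLAzer FRET substrate after 2 h at room temperature. Compound exposure lasted 16 h at 37C.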
# [8] = qHTS assay to identify small molecule antagonists of the farnesoid-X-receptor (FXR) signaling pathway - cell viability counter screen (AID 743221; active = well fitted cell-killing curve with a large enough effect in the repeat runs, not every such curve was filed as active; note: nearly all actives have a fitted effect of over 50% in size)
# Outline: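 Here viability was scored by luminescence after CellTiter-Glo addition to wells already read for beta-lactamase. Prior treatment: compound plus CDCA (50 uM final), 16 h, 37 C, HEK 293T FXR-bla cells.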
# [9] = target: Vitamin D3 receptor (Homo sapiens) (UniProt P11473); assay: qHTS assay to identify small molecule agonists of the vitamin D receptor (VDR) signaling pathway (AID 743222; calls by dose curve)
# Sequence of Vitamin D3 receptor (Homo sapiens) (P11473 whole entry, looked up): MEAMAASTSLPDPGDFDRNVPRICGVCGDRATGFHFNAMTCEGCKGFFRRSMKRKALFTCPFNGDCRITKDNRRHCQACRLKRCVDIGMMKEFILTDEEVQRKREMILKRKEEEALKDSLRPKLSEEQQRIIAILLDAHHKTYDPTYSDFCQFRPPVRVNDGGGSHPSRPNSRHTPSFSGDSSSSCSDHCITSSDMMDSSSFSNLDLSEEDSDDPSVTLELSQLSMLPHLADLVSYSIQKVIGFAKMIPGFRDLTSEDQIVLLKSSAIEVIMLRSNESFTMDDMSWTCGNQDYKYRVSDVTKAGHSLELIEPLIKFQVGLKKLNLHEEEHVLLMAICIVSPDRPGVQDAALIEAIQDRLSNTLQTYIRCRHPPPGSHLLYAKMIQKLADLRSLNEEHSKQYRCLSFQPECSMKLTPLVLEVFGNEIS
# Outline: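 VDR-bla cells were seeded, left 4 h, treated with compounds in DMSO for 16 h, incubated 2 h at RT with B/G FRET substrate, and read for fluorescence.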
# [10] = target: Vitamin D3 receptor (Homo sapiens) (UniProt P11473); assay: qHTS assay to identify small molecule antagonists of the vitamin D receptor (VDR) signaling pathway (AID 743223; active = well fitted inhibition curve with a large enough effect in the signal ratio in the repeat runs, not every such curve was filed as active; the % refers to the signal ratio)
# Outline: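 Inhibition of agonist-driven VDR signalling is scored in VDR-bla cells: 3 nM final 1alpha,25-dihydroxyvitamin D3 plus compound, 16 h at 37C, then beta-lactamase detection by FRET substrate fluorescence after 2 h.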
# [11] = qHTS assay to identify small molecule agonists of the vitamin D receptor (VDR) signaling pathway - cell viability counter screen (AID 743224); note: series mostly up to about 63 µM; nearly all actives have a fitted effect of over 50% in size
# Outline: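 Here cell health was gauged by luminescent ATP detection (CellTiter-Glo, 30 min RT) in VDR-bla cells that had been incubated with test compounds for 16 h at 37C and 5% CO2.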
# [12] = qHTS assay to identify small molecule antagonists of the vitamin D receptor (VDR) signaling pathway - cell viability counter screen (AID 743225); note: nearly all actives have a fitted effect of over 50% in size
# Outline: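 Compounds were pinned onto VDR-bla HEK 293T cells together with 1-alpha,25-dihydroxyvitamin D3 at 3 nM final. After 16 h at 37C and 5% CO2 plus the reporter readout, cell viability was measured by CellTiter-Glo luminescence (30 min, room temperature).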
# [13] = qHTS assay to identify small molecule agonists of the NFkB signaling pathway (AID 1159509; active = well fitted curve in the direction sought with a large enough effect in the signal ratio in the repeat runs, not every such curve was filed as active; the % refers to the signal ratio; note: series mostly up to about 61 µM)
# Outline: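 NFkB-bla ME-180 cells with a beta-lactamase reporter under an NF-kB response element were plated overnight, treated with compounds in DMSO for 5 hr at 37 C, then loaded with FRET substrate for 1.5 hr at room temperature.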
# [14] = qHTS assay to identify small molecule agonists of the endoplasmic reticulum stress response signaling pathway (AID 1159516; active = well fitted activation curve with a large enough effect in the signal ratio in the repeat runs, not every such curve was filed as active; the % refers to the signal ratio)
# Outline: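 Reporter HeLa cells (ESRE-beta-lactamase) underwent 5 hr compound incubation at 37 C and 5% CO2 in quantitative HTS format. Detection followed 2 hr of FRET substrate loading at room temperature.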
# [15] = qHTS assay to identify small molecule agonists of the endoplasmic reticulum stress response signaling pathway - cell viability counter screen (AID 1159517; calls by dose curve; note: nearly all actives have a fitted effect of over 50% in size; note: potency is the fitted concentration of half-maximal effect)
# Outline: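 Counter-screen wells were identical to the reporter wells. Cells were plated at 1,500 per well and dosed for 5 hr, then read for luminescence 30 min after CellTiter-Glo addition.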
# [16] = qHTS assay to identify small molecule antagonists of the retinoid-related orphan receptor gamma (ROR-gamma) signaling pathway - cell viability counter screen (AID 1159520); note: nearly all actives have a fitted effect of over 50% in size
# Outline: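 Tet-on ROR gamma CHO cells were given compounds for 2 hr, then doxycycline hyclate at 1 uM final, and incubated 16 hr at 37 C. Viability was measured as ATP content by CellTiter-Glo luminescence.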
# [17] = target: Nuclear receptor ROR-gamma (Homo sapiens) (UniProt P51449); assay: qHTS assay to identify small molecule antagonists of the retinoid-related orphan receptor gamma (ROR-gamma) signaling pathway (AID 1159521)
# Outline: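 Test compounds were applied to Tet-on RORγ CHO cells 2 h ahead of doxycycline hyclate (1 uM final). Luciferase reporter activity was quantified by luminescence after 16 h at 37 C and 5% CO2.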
# [18] = qHTS assay to identify small molecule agonists of the AP-1 signaling pathway - cell viability counter screen (AID 1159525; calls by dose curve; note: nearly all actives have a fitted effect of over 55% in size)
# Outline: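 AP-1-bla ME-180 cells in Opti-MEM with 0.5% dialyzed FBS, compound exposure 5 h at 37 C in 15-point titration. Viability read in the same wells as ATP content by CellTiter-Glo luminescence, normalised to tetra-n-octylammonium bromide and DMSO controls.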
# [19] = qHTS assay to identify small molecule agonists of the AP-1 signaling pathway (AID 1159526; calls by dose curve)
Compound,outcome [1],Potency [2],outcome [3],outcome [4],outcome [5],outcome [6],outcome [7],outcome [8],outcome [9],outcome [10],outcome [11],outcome [12],outcome [13],outcome [14],Potency [15],outcome [16],Potency [17],outcome [18],Potency [19]
COc1ccc(N)c(C)c1,inactive,inactive,inactive,inactive,inactive,inactive,inactive,inactive,inactive,inactive,inactive,inactive,inactive,inactive,inactive,inactive,inactive,inactive,inactive
CCCCCCCO,inactive,–,inactive,–,–,inactive,–,inactive,inactive,inactive,inactive,inactive,inactive,inactive,inactive,inactive,inactive,inactive,inactive
CC(=O)Oc1ccc(C)cc1,inactive,inactive,inactive,inactive,–,inactive,–,inactive,–,–,inactive,inactive,inactive,inactive,inactive,inactive,inactive,inactive,inactive
C[C@]12CCC(=O)C=C1CC[C@@H]1[C@@H]2[C@@H](O)C[C@@]2(C)[C@H]1CC[C@]2(O)C(=O)CO,inactive,inactive,inactive,inactive,–,inactive,–,inactive,inactive,inactive,inactive,inactive,inactive,inactive,inactive,inactive,inactive,inactive,inactive
O=C(OCC1CCC2OC2C1)C1CCC2OC2C1 (stereo not drawn),inactive,inactive,inactive,inactive,–,inactive,–,inactive,inactive,–,inactive,inactive,inactive,inactive,inactive,inactive,inactive,inactive,inactive
O=C(O)/C=C/C(=O)O,inactive,inactive,inactive,inactive,–,inactive,–,inactive,inactive,inactive,inactive,inactive,inactive,inactive,inactive,inactive,inactive,inactive,inactive
CCNc1cccc(C)c1,inactive,inactive,inactive,inactive,–,inactive,–,inactive,inactive,inactive,inactive,–,inactive,inactive,inactive,inactive,inactive,inactive,inactive
O=C(O)c1ccc(C(=O)O)c(C(=O)O)c1,inactive,inactive,inactive,inactive,–,inactive,–,inactive,–,–,inactive,inactive,inactive,inactive,inactive,inactive,inactive,inactive,inactive
O=C(O)CCCCCCCCC(=O)O,inactive,inactive,inactive,inactive,inactive,inactive,inactive,inactive,inactive,inactive,inactive,inactive,inactive,inactive,inactive,inactive,inactive,inactive,inactive
NC(=S)NNC(N)=S,inactive,inactive,inactive,inactive,inactive,–,inactive,inactive,–,–,inactive,inactive,inactive,inactive,inactive,inactive,inactive,inactive,inactive
CC(C)(C#N)c1cc(Cn2cncn2)cc(C(C)(C)C#N)c1,inactive,–,inactive,–,inactive,inactive,inactive,inactive,inactive,inactive,inactive,inactive,inactive,inactive,inactive,inactive,inactive,inactive,inactive
C=C(C)C(=O)OCC(C)C,inactive,inactive,inactive,inactive,inactive,inactive,inactive,inactive,inactive,inactive,inactive,inactive,inactive,inactive,inactive,inactive,inactive,inactive,inactive
CC(C)(C)c1cc(Cc2cc(C(C)(C)C)c(O)c(C(C)(C)C)c2)cc(C(C)(C)C)c1O,inactive,inactive,inactive,inactive,inactive,inactive,inactive,inactive,inactive,inactive,inactive,inactive,inactive,inactive,inactive,inactive,inactive,inactive,inactive
CCCCCCCCCCN,inactive,inactive,inactive,inactive,–,inactive,–,inactive,–,–,inactive,inactive,inactive,inactive,inactive and 21.9 µM (active),inactive,inactive,inactive,inactive
O=S(=O)(O)c1ccc(N=Nc2c(O)ccc3cc(S(=O)(=O)O)ccc23)cc1,inactive,inactive,inactive,inactive,inactive,inactive,inactive,inactive,inactive,inactive,inactive,inactive,inactive,inactive,inactive,inactive,inactive,inactive,inactive
O=C(O)c1cc2ccccc2cc1O,inactive,inactive,inactive,inactive,–,inactive,–,inactive,inactive,inactive,inactive,inactive,inactive,inactive,inactive,inactive,inactive,inactive,inactive
CCCCCCCCCCCCCCCCO,inactive,inactive,inactive,inactive,–,inactive,–,inactive,inactive,inactive,inactive,inactive,inactive,inactive,inactive,inactive,inactive,inactive,inactive
CC(=O)CC(C)(C)O,inactive,inactive,inactive,inactive,inactive,inactive,inactive,–,inactive,inactive,inactive,inactive,inactive,inactive,inactive,inactive,inactive,inactive,inactive
COc1ccc(CCC(C)=O)cc1,inactive,inactive,inactive,inactive,inactive,inactive,inactive,inactive,inactive,inactive,inactive,inactive,inactive,inactive,inactive,inactive,inactive,inactive,inactive
C=Cc1ccc(C)cc1,inactive,inactive,inactive,inactive,–,inactive,–,inactive,inactive,inactive,inactive,inactive,inactive,inactive,inactive,inactive,inactive,inactive,inactive
CC(C)OC(=O)COc1ccc(Cl)cc1Cl,inactive,inactive,inactive,inactive,inactive,inactive,inactive,inactive,–,–,inactive,inactive,inactive,inactive,inactive,inactive,inactive,inactive,inactive
CCCCCCCCCCO,inactive,–,inactive,–,inactive,inactive,inactive,inactive,inactive,–,inactive,inactive,inactive,inactive,inactive,inactive,inactive,inactive,inactive
CCOC(=O)c1ccc(N)cc1,inactive,–,inactive,–,inactive,inactive,inactive,inactive,inactive,inactive,inactive,inactive,inactive,inactive,inactive,inactive,inactive,inactive,inactive
CC1(C)S[C@@H]2[C@H](NC(=O)COc3ccccc3)C(=O)N2[C@H]1C(=O)O,inactive,inactive,inactive,inactive,–,inactive,–,inactive,inactive,–,inactive,inactive,inactive,inactive,inactive,inactive,inactive,inactive,inactive
